Bioassay records: PubChem BioAssay, The Scripps Research Institute Molecular Screening Center
ssDAF-12 act = S. stercoralis DAF-12 nuclear receptor activators, primary screen, cell-based, luminescence, HEK293, GRIP1 co-expression, lit1-tk-luc; HEK293 ssDAF-12/GRIP1 lit1-tk-luc reporter; % of 3 µM dafachronic acid response; activation, % at 6.8 µM; 370,000 compounds, 1% hits;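 active means activation above the mean over all tested compounds plus 3 SD, cut at about 0.9% in these data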;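 further: 0% = DMSO-only wells and 100% = 3 µM delta7-dafachronic acid wells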
hgDAF-12 ag = H. glycines DAF-12 receptor agonists, primary screen, cell-based, luminescence, HEK293, GAL4 fusion, UAS-luciferase. Nuclear hormone receptor DAF-12 (Heterodera glycines), GAL4 fusion. HEK293 GAL4-hgDAF12 UAS-luciferase reporter, agonist luminescence; normalized to butyrate control. activation, % at 6.8 µM. 370,000 compounds, 1.8% hits;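 active means activation above a cutoff set at the mean of all screened compounds plus 3 SD, cut at about 10% in these data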;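 further: 0% = DMSO wells and 100% = sodium butyrate wells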
hcDAF12 agonist = H. contortus DAF-12 nuclear receptor activators, primary screen, cell-based, luminescence, HEK293, lit1-tk-luc reporter; HEK293 hcDAF-12 lit1-tk-luc reporter; 0% DMSO, 100% Δ7-dafachronic acid; activation, % at 6.8 µM; 370,000 compounds, 1.4% hits; AID 652067, 2013;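 active means activation above the mean of all tested compounds plus 3 SD, cut at about 5.5% in these data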;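 further: 100% = response to 3 µM Δ7-dafachronic acid high control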
DAX1 inh-1 = DAX1 (NR0B1) inhibitors on StAR promoter, primary screen, cell-based, luminescence, SF-1 (NR5A1), full-length DAX-1; inhibition, % at 6.8 µM; 370,000 compounds, 1.1% hits; HEK293T StAR-luciferase reporter, SF-1/DAX-1 repression relief; AID 652010, 2013;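 active means inhibition above the mean over all tested compounds plus 3 SD, cut at about 3.6% in these data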;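 further: 0% = DAX-1 cells with DMSO and 100% = cells lacking DAX-1 with DMSO; higher inhibition means more luminescence from relief of DAX-1 repression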
DAX1 inh-2 = DAX1 (NR0B1) inhibitors, primary screen, cell-based, HEK293, Gal4-DAX1, luciferase luminescence | AID 504766, 2011 | HEK293 Gal4-DAX1 luciferase reporter | inhibition, % at 6.75 µM | 340,000 compounds, 0.99% hits | Nuclear receptor subfamily 0 group B member 1 (Homo sapiens), P51843;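 active means inhibition above the mean over all tested compounds plus 3 SD, cut at about 4.2% in these data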;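 further: 0% = DAX1-transfected cells with DMSO and 100% = empty-vector control cells with DMSO; inhibition shows as a rise in luminescence from relieved DAX1 repression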
FXN GAA850 act = FXN promoter activators, primary screen, cell-based, luciferase luminescence, HEK293 lucGAA850; HEK293 lucGAA850 FXN promoter luciferase reporter, 24 h; percent of 10 µM SAHA response; activation, % at 6 µM; 360,000 compounds, 0.56% hits;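 active means activation above the average of all compounds screened plus 3 SD, cutoff fixed separately per campaign, cut at about 7.5% in these data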;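 further: 0% = DMSO wells and 100% = 10 µM SAHA wells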
GAA30 counter = GAA30 FXN promoter activators, confirmation, counter-screen for GAA850 frataxin promoter activator project, cell-based, luminescence, HEK293, lucGAA30, triplicate; shares compounds with FXN GAA850 act; HEK293 lucGAA30 FXN promoter luciferase, 24 h; DMSO = 0%, 5 µM ipriflavone = 100%; activation, % at 6 µM; 1,900 compounds, 66% hits;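 active means mean activation above the mean of solvent-only control wells plus 3 SD, cut at about 22% in these data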;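 further: counterscreen of GAA850 promoter hits where activity marks nonselective or luminescence artifacts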
FXN GAA850 conf = FXN GAA850 promoter activators in reporter cells, confirmation, cell-based, luminescence, HEK293 lucGAA850, triplicate | AID 588351, 2011 | 1,900 compounds, 86% hits | activation, % at 6 µM | shares compounds with FXN GAA850 act | HEK293 lucGAA850 FXN promoter luciferase reporter, 24 h; 100% = activation by SAHA;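 active means mean activation above a set limit taken from the primary screen, cut at about 8% in these data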;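 further: 0% = DMSO wells and 100% = 10 µM SAHA wells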
DAX1 inh confirm = DAX1 (NR0B1) inhibitors relieving SF-1 repression, confirmation, cell-based, luminescence, HEK293T, full-length DAX-1, SF-1 activated StAR promoter. shares compounds with DAX1 inh-1. HEK293T StAR-promoter luciferase reporter, SF-1/DAX-1 repression. inhibition, % at 6.8 µM. 2,400 compounds, 87% hits. AID 652134, 2013;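 active means inhibition above the average of every tested compound plus 3 SD, cut at about 3.8% in these data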;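 further: 0% = DAX-1 cells with DMSO and 100% = no DAX-1 control cells with DMSO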
SF1 AF2mut Luc = StAR reporter signal changes without DAX1, counter-screen for DAX1 inhibitor project, cell-based, luminescence, AF-2 mutant SF-1, transactivation | inhibition, % at 6.8 µM | shares compounds with DAX1 inh-1 | 2,400 compounds, 78% hits | HEK293 StAR-luciferase, SF-1 AF2 mutant;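 active means inhibition above the mean of all tested compounds plus 3 SD, cut at about 3% in these data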;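 further: 0% = DAX-1 transfected cells with DMSO and 100% = cells without DAX-1 with DMSO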
LXRb hcDAF ctr = LXR agonists, Gal4 luciferase reporter, confirmation, counter-screen for hcDAF-12 agonist project, cell-based, luminescence, HEK293, H. contortus campaign | shares compounds with hcDAF12 agonist | HEK293 Gal4-LXR tk-luc reporter, 24 h; normalized: DMSO 0%, positive control 100% | activation, % at 6.8 µM | 3,400 tested, under 10 active;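 active means mean percent activation of the reporter above a cutoff set as the average over tested compounds plus their standard deviation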
Target sequence (P55055 whole entry, looked up, the tested form may be a part): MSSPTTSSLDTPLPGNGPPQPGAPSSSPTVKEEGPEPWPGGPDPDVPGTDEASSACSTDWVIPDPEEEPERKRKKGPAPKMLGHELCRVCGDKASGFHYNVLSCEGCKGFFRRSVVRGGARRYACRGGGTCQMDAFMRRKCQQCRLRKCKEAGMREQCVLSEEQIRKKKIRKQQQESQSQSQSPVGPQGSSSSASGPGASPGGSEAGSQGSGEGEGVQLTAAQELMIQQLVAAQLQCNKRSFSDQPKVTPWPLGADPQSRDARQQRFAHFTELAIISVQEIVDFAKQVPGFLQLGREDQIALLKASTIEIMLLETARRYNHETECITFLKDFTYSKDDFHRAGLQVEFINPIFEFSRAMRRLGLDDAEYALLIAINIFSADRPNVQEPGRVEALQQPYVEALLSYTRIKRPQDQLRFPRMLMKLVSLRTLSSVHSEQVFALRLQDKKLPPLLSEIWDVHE
hcDAF12 ag = H. contortus DAF-12 receptor agonists, confirmation, cell-based, luminescence, HEK293, lit1-tk-luc, triplicate | shares compounds with hcDAF12 agonist | HEK293 hcDAF-12 lit1-tk-luc reporter; % of Δ7-dafachronic acid response | activation, % at 6.8 µM | 3,400 compounds, 61% hits | AID 743032, 2013;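 active means mean activation across triplicate tests above the threshold derived from the earlier primary screen, cut at about 5.5% in these data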;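 further: 0% = DMSO only wells and 100% = 3 µM Δ7-dafachronic acid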
hgDAF12 ag = H. glycines DAF-12 receptor agonists, confirmation, cell-based, luminescence, HEK293, GAL4-LBD fusion. shares compounds with hgDAF-12 ag. HEK293 GAL4-hgDAF12 luciferase reporter, agonist mode; percent of butyrate response. activation, % at 6.8 µM. 3,300 compounds, 80% hits. AID 743050, 2013;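 active means mean activation over triplicate wells above the hit cutoff derived from the earlier primary screen, cut at about 11% in these data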;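 further: 0% = DMSO low control and 100% = 2 mM sodium butyrate high control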
LXR ag 2 = LXR agonists, Gal4 luciferase reporter, confirmation, counter-screen for hgDAF-12 agonist project, cell-based, luminescence, HEK293, H. glycines campaign; shares compounds with hgDAF-12 ag; 24 h; activation, % at 6.8 µM; 3,300 tested, under 10 active; AID 743051, 2013;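 active means mean activation of the triplicate above a set limit carried over from the primary screen, none filed active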
An asterisk follows results filed as active; x = no result given; + = active, no number. Only some compounds are listed: those with a hit (about 4.5% of all), similar ones and a draw of the others.

SMILES	ssDAF-12 act	hgDAF-12 ag	hcDAF12 agonist	DAX1 inh-1	DAX1 inh-2	FXN GAA850 act	GAA30 counter	FXN GAA850 conf	hgDAF12 ag	LXR ag 2	others
COC(=O)C1CN(C2CCCC2)CCS(=O)(=O)N1Cc1ccc(C)cc1 (stereo unspecified)	-2	-1	-2	-2	x	x	x	x	x	x
Oc1cc(-c2ccncc2)cc2cccnc12	-1	-1	-2	0	-2	1	x	x	x	x
N#Cc1ccccc1OCc1nnc(-c2ccccc2Br)o1	0	15*	4	2	2	8.8*	102*	41*	11*	1
c1ccc(-c2cc3nccc(-c4ccccn4)n3n2)cc1	0	23*	4	1	4	8.0*	106*	29*	16*	1
O=C(NCCN1CCOCC1)c1cc(-c2ccccc2)on1	0	24*	2	0	2	17*	99*	42*	23*	0
COc1ccc(Cl)cc1N(CC(=O)N/N=C/c1ccc(OC(C)C)cc1)S(=O)(=O)c1ccc(C)c([N+](=O)[O-])c1	-1	-1	2	0	0	0	x	x	x	x
CCOc1ccc(OCc2cccc(C(=O)N3CCCCCC3)c2)cc1	0	16*	5	3.8*	-6	7.8*	105*	35*	16*	1
CN(C)c1ccc(/C=C/c2nnnn2-c2ccccc2)cc1	0	17*	11*	3	4	8.3*	125*	38*	22*	1	LXRb hcDAF ctr=1;hcDAF12 ag=6.1*
Cc1sc(NC(=O)C2C3CCC(O3)C2C(=O)O)nc1-c1ccc(CC(C)C)cc1 (stereo unspecified)	0	18*	5	2	2	13*	62*	26*	10	0
Cc1ccc(C2=N/C(=C\c3ccc(F)cc3)C(=O)N2)cc1	-1	1	1	1	0	4	x	x	x	x
O=C(CCCCCCC(=O)Nc1ccccc1)NO	2.0*	41*	12*	33*	13*	88*	61*	97*	41*	1	DAX1 inh confirm=+;SF1 AF2mut Luc=-6;LXRb hcDAF ctr=0;hcDAF12 ag=7.0*
CCC(=O)Nc1cccc(NC(=S)NC(=O)c2ccc(C)cc2)c1	-1	14*	3	3.8*	4.8*	8.2*	107*	34*	16*	1
COc1ccc2oc(=O)c(C(=O)NC(C)c3ccccc3)cc2c1 (stereo unspecified)	-1	-1	-3	0	-1	-1	x	x	x	x
Cc1cccc(Nc2n[nH]c(C)c2[N+](=O)[O-])c1	0	14*	6.8*	3.7*	2	8.7*	92*	37*	14*	1	LXRb hcDAF ctr=1;hcDAF12 ag=5.8*
COC(=O)[C@H]1C[C@@]2(N3CCCC3)c3ccccc3N(C(=O)OC(C)(C)C)[C@H]2N1C(=O)OC(C)(C)C	-1	0	-2	0	x	x	x	x	x	x
CC(=O)N1CCC(=NNC(=O)c2cccs2)CC1	0	14*	5	4.0*	5.3*	8.7*	11	1	9	0
CC(=O)C1(C(=O)NCc2ccccc2)CC(c2ccccn2)=NO1 (stereo unspecified)	0	1	0	0	x	x	x	x	x	x
Cc1ccnc(NC(=O)c2ccc(S(=O)(=O)N3CCCCC3)cc2)c1	-2	1	-1	0	1	-1	x	x	x	x
O=C(c1ccc(-c2cccc(Cl)c2Cl)o1)N1CCOCC1	0	17*	4	4.0*	2	8.8*	108*	39*	16*	1
O=[N+]([O-])c1ccc(N/N=C/c2cccc(O)c2O)c(S(=O)(=O)N2CCOCC2)c1	-2	-4	-1	1	-1	5	x	x	x	x
